These results are taken from PubChem BioAssay AID720519 (National Center for Advancing Translational Sciences (NCATS), 2013).

Records with an inconclusive call do not appear. A call without a number means that no potency is given here. Calls of active or inactive are those of the source. Calls follow the shape of the dose curve; as a rule, active = well fitted activation curve with a large enough effect; inconclusive = small, poorly fitted or top-dose-only effect; inactive = flat fitted curve, though single readings scatter.
Potency is read from the fitted curve at half-maximal effect.

This assay is described as follows: qHTS for Inhibitors of Cell Surface uPA Generation: Confirmatory Assay for Cherry-picked Compounds. As to conditions: cell surface uPA activity generation, qHTS confirmation; series mostly up to 115 µM. In a few lines:
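RAW 264.7 cells at 4000/well, incubated overnight, then treated with compounds. After 24 h at 37 C, viability was read by ATPlite luminescence. An increase in signal indicates blocked uPA-dependent LF entry.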
As for `Brc1ccsc1/C=N/Nc1ccccc1`, the Potency result is “inactive”.

With `O=C(c1ccccn1)C1CCCN(Cc2cn[nH]c2-c2cc3ccccc3o2)C1` (centres undefined), the Potency result is “inactive”.

On to `O=C(Nc1ccc2c(c1)CCC2)Nc1ccc2c(c1)OCO2`, for which the Potency entry is “inactive”.

`O=C(NC[C@H]1CCCO1)c1cccc2c1C(=O)c1ccc(-c3ccc(F)cc3OCc3ccccc3)cc1S2(=O)=O`: the Potency entry was “inactive”.

As to `CC(=O)NC(=S)Nc1ccc([N+](=O)[O-])cc1C`, the Potency entry is “inactive”.

On to `COc1ccc(-c2cc(-c3ccccc3)nc3ncnn23)cc1`, for which the Potency entry is “inactive”.

On to `Cc1ccc(NC(=O)c2ccc(=O)[nH]n2)cc1S(=O)(=O)Nc1ccccc1Cl`, for which the Potency result was “inactive”.

For the molecule `COc1ccc(Nc2nc(-c3ccccc3)c(C(=O)Nc3cccnc3)s2)cc1`, the Potency result was “inactive”.

Turning to `COc1cc(C(=O)Nc2nnc(C)s2)cc(OC)c1OC`, the Potency entry was “inactive”.

Take `CC1(C)CC2(CC(c3ccccc3)Oc3cc(O)ccc32)NC(=S)N1` (centres undefined): the Potency result is “inactive”.

Take `COc1ccc2cc(CCNC(=O)c3ccc4c(c3)OCO4)c(=O)[nH]c2c1`: the Potency result is “inactive”.

As for `O=C1CC(/C=C/c2ccc(Cl)cc2)=Nc2ccccc2N1`, the Potency entry is “inactive”.

Regarding `CCNC(=S)NNC(=O)c1ccncc1`, the Potency entry is “inactive”.

As for `COc1ccc(C(CNC(=O)C(C)Oc2ccc(Br)cc2)N2CCCC2)cc1` (centres undefined), the Potency entry was “inactive”.

Regarding `O=C(NCCS(=O)(=O)N1CCC2(CC1)OCCO2)c1ccc(F)cc1`, the Potency entry is “inactive”.

Turning to `Fc1cccc(Cl)c1CSc1ccc(-c2cccnc2)nn1`, the Potency entry is “inactive”.

Consider `CC1(c2cccc([N+](=O)[O-])c2)CC(C)(C)N(C(=O)c2ccccc2)c2ccccc21` (centres undefined), for which the Potency entry is “inactive”.

As for `CCO[C@H]1OC(C(=O)N2CCCCCCC2)=C[C@@H](c2ccc(C(F)(F)F)cc2)[C@@H]1CCCO`, the Potency result was “inactive”.

`O=C(c1cc2cc([N+](=O)[O-])ccc2s1)N1CCOCC1`: the Potency result was “inactive”.

As to `CCOC(=O)c1ccccc1N=Cc1c(O)c2ccccc2oc1=O`, the Potency entry was “inactive”.

With `N#Cc1ccccc1Sc1ccccc1C(=O)Nc1ccc(Br)cc1`, the Potency result was “inactive”.

On to `O=C(COc1ncnc2sccc12)Nc1cccc(S(=O)(=O)N2CCCC2)c1`, for which the Potency entry is “inactive”.

As to `O=C(C[C@@H]1C/C=C\C[C@H](Cc2ccc(F)cc2)C(=O)OC[C@H]2CCCN2C1=O)N[C@H](CO)Cc1ccccc1`, the Potency entry is “inactive”.

As to `CCCOc1ccc(CC2CCC(=O)NC2=O)cc1` (centres undefined), the Potency result was “inactive”.

As for `COc1cccc(CN(C)C(=O)c2cc(S(=O)(=O)N3CCCC3)ccc2C)c1OC`, the Potency entry is “inactive”.

As for `COCCCN1CC23C=CC(O2)C(C(=O)O)C3C1=O` (centres undefined), the Potency result was “inactive”.

As to `CCN(CC)CC(=O)Nc1sc2c(c1C(=O)c1ccccc1OC)CCC2`, the Potency was 10.4 µM (active).

Regarding `COc1cc(CNCc2ccc3c(c2)OCO3)c([N+](=O)[O-])cc1OC`, the Potency entry was “inactive”.

As for `CC(C)(C)C(=O)NCCc1nc2ccccc2n1CC(=O)c1ccc(Cl)cc1`, the Potency entry is “inactive”.

As for `COc1ccc(C(c2sc3nc(C)nn3c2O)N2CCC(C(N)=O)CC2)cc1OC` (centres undefined), the Potency entry was “inactive”.

For the molecule `COc1ccc(NC(=O)CN2C(=O)CSc3ncccc32)cc1`, the Potency result is “inactive”.

As to `CC(=O)c1cnc2nc(SCc3cccc(C)c3)nn2c1C`, the Potency result was “inactive”.

For `O=C(c1cc(COc2c(F)cccc2F)on1)N1CCc2ccccc2C1`, the Potency entry was “inactive”.

In the case of `CS(=O)(=O)N1CCC(C(=O)Nc2ccccc2)CC1`, the Potency result was “inactive”.

Consider `CCOC(=O)Oc1c(OC)cc(C(=O)O[C@@H]2C[C@@H]3CN4CCc5c([nH]c6cc(OC)ccc56)[C@H]4C[C@@H]3[C@H](C(=O)OC)[C@H]2OC)cc1OC`, for which the Potency result was “inactive”.

On to `O=C(COc1ccc(C(=S)N2CCOCC2)cc1)N1CCOCC1`, for which the Potency result was “inactive”.

`CCN(CC)S(=O)(=O)c1cc(NC(=O)COC(=O)C2CCC2)ccc1C`: the Potency entry was “inactive”.

On to `O=C(C[n+]1ccccc1)Nc1ccccc1C(F)(F)F`, for which the Potency result is “inactive”.

Turning to `Cc1[nH]c2ccccc2c1C(=O)COC(=O)c1cccc(S(=O)(=O)N2CCCCC2)c1`, the Potency entry is “inactive”.
